TRHR ag: qHTS for Small Molecule Agonists and Allosteric Enhancers of Human TRH Receptor: Primary Screen for Agonists; Thyrotropin-releasing hormone receptor (Homo sapiens), P34981; TRHR cells, calcium flux fluo-8, FDSS agonist mode; activation, % at 2 µM; 360,000 tested, 0.18% active; AID 493084, 2011; in the data active means activation above about 30%; further: 0% is about no effect
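In this calcium-flux screen, cells bearing human TRHR are dye-loaded with fluo-8, baselined for 10 cycles, then exposed to library compounds; positive kinetic calcium responses during the agonist phase mark hits, with TRH as control.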
KCNH2 WT inh: qHTS for Inhibitors of KCHN2 3.1: Wildtype qHTS. Voltage-gated inwardly rectifying potassium channel KCNH2 (Homo sapiens), Q12809. U2OS, BacMam KCNH2, thallium flux FluxOr; hits give low values. activity change, % at 1.84 µM. 340,000 tested, 0.37% active. AID 720551, 2013;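 active means maximum activity change below -70%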; further: on the % scale 0 is the no-effect control and ±100 the full control effect
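U2OS cells were transduced with wild-type KCNH2 virus (2.03 x 10^8 / mL) for 4 h at room temperature, then cultured overnight at 37 C. Thallium flux was read with FluxOr dye. Rate constants were normalized to DMSO controls.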
TRHR enhancer: qHTS for Small Molecule Agonists and Allosteric Enhancers of Human TRH Receptor: Primary Screen for Enhancers | enhancement, % at 2 µM | AID 493056, 2011 | TRHR cells, fluo-8 calcium fluorescence, EC20 TRH enhancement | 360,000 tested, 0.66% active | Thyrotropin-releasing hormone receptor (Homo sapiens), P34981; in the data active means enhancement above about 30%; further: 0% is about no effect
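TRHR-expressing cells loaded with fluo-8 calcium dye were read kinetically (ex 480/em 530) during compound addition, then stimulated with an EC20 of TRH (10 nM final). Enhancement of the Gq-mediated intracellular calcium response was scored.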
TRPML1 blocker: qHTS for Inhibitors of the Human Mucolipin Transient Receptor Potential 1 (TRPML1). activity change, negative = inhibition, % (test concentration not listed). Mucolipin-1 (Homo sapiens), Q9GZU1. TRPML1-inducible cells, Ca2+ dye fluorescence, FDSS; hits give low values; inhibition of EC80 agonist-evoked calcium signal. 390,000 tested, 0.02% active. AID 624415, 2012; in the data active means activity change below about -50%;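 further: stimulus is agonist 54-4 at its EC80 concentration; on the % scale 0 is the no-effect control and ±100 the full control effect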
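TRPML1-DL cells, Tet-induced overnight (~16 h, 37 °C) at 1,500 cells/well, were loaded with Ca8 no-wash dye plus quencher for 45-90 min at room temperature. Compounds were pinned during FDSS kinetic reading; agonist 54-4 at EC80 (4 uM final) then added.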
TRPML1 agonist: qHTS for Agonists of the Human Mucolipin Transient Receptor Potential 1 (TRPML1); Mucolipin-1 (Homo sapiens), Q9GZU1; TRPML1-expressing cells, Ca2+ dye fluorescence, FDSS; activation, % (test concentration not listed); 410,000 tested, 0.12% active; AID 624414, 2012; in the data active means activation above about 50%; further: 0% is about no effect
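In this qHTS format, compounds were pin-transferred onto Ca8-dye-loaded TRPML1-DL cells induced with Tet overnight, and intracellular Ca2+ fluorescence was recorded kinetically for 110 s after a 10 s baseline. A subsequent 4uM final 54-4 (EC80) addition followed by a second 110 s read served as the antagonist phase.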
KCNH2 3.1 inh: qHTS for Inhibitors of KCHN2 3.1: Mutant qHTS; Potassium voltage-gated channel subfamily H member 2, brain isoform KCNH2 3.1 (human); U2OS KCNH2 3.1, thallium flux FluxOr; hits give low values; activity change, % (tested at about 1.8 µM); 340,000 tested, 0.95% active;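 active means maximum activity change below -70%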;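 further: thallium influx rate constant from kinetic fluorescence after stimulation buffer; on the % scale 0 is the no-effect control and ±100 the full control effect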
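We transduce U2OS cells with the mutant 3.1 virus, culture them overnight, load FluxOr with Red40 quencher for 45 min, then add stimulation buffer and read kinetically for 2 min to derive a normalized rate constant.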
* hit, by the source's call; ? = inconclusive; . = no result shown. This is a sample that favours compounds with a hit; in the whole collection about 1.7% have one here.

SMILES	TRHR ag	KCNH2 WT inh	TRHR enhancer	TRPML1 blocker	TRPML1 agonist	KCNH2 3.1 inh
CCCC[C@]12Cc3cc(C#N)ccc3C(O1)c1c(cc(C)n(-c3ccccc3)c1=O)O2	0	.	-5	.	.	.
Cc1ccc(S(=O)(=O)Oc2ccccc2-c2ccccc2)cc1	.	-3	.	-24	100*	-10
CCOC(=O)C1(C)CCCCCN1C(=O)c1ccc(OC)cc1 (centres undefined)	.	.	.	.	-1	.
Cc1cc(C)nc(/N=C(\N)Nc2ccc(CC(=O)OC(C)C)cc2)n1	13	39	-8	12	68*	-21
CCCC(=O)n1nc(-c2cccnc2)nc1NCc1ccccc1	0	-2	-1	17	0	-125*
CCOC(=O)c1cc(OC(=O)c2cccc(F)c2)n(-c2ccccc2)n1	1	.	-5	-16	2	.
Cc1ccc(-c2csc3nc(SCC(=O)N(C)C)n(Cc4ccccc4)c(=O)c23)cc1	0	1	-6	63	3	-74*
COc1ccccc1NC(=O)CN(c1ccccc1C)S(C)(=O)=O	0	16	-2	12	0	19
O=[S+]([O-])(c1ccc2c(c1)OCCO2)N1CCN([S+](=O)([O-])c2c(F)cc(F)cc2Br)CC1	-2	.	-1	.	.	.
O=C(Nc1cccc(C(F)(F)F)c1)c1cc(CN2CCOCC2)on1	1	.	-2	9	1	.
c1ccc(Nc2nc3ccccc3n3cnnc23)cc1	-1	2	34*	-3	-1	-5
CCCS(=O)(=O)NC(=O)C1(C)CCCN(C(=O)c2cc(F)ccc2C)C1 (centres undefined)	.	.	.	.	-1	.
Cc1ccc(C(C)C)c(OCC(=O)NCC2(N3CCOCC3)CCCCC2)c1	1	.	16	-20	76*	.
O=C1C2C3C=CC(C4CC34)C2C(=O)N1Cc1ccco1 (centres undefined)	1	4	1	-2	0	-4
CN1/C(=C/C=C(/C#N)C(N)=O)C(C)(C)c2ccccc21	.	-5	.	15	5	-13
Cn1c(=O)n(C)c2cc(NS(=O)(=O)c3ccc(C(C)(C)C)cc3)c(NCc3ccccc3)cc21	-1	.	0	-5	0	.
CC(=O)N1CCCc2cc(S(=O)(=O)CCC(=O)N3CCN(c4cccc(C)c4)C(C)C3)ccc21 (centres undefined)	0	-4	2	17	-1	-93*
Cc1ccccc1NS(=O)(=O)c1ccc(C(=O)N(C)CC(=O)Nc2ccccc2Br)cc1	.	14	.	2	0	27
Cc1cc(C)n(-c2nc(SCCN(C)C)c3c4c(sc3n2)COC(C)(C)C4)n1	-1	?	3	2	0	-137*
Cc1cccc(C)c1NC(=O)CNC(=O)Cc1c[nH]c2ccccc12	0	-106*	-2	-12	1	5
Cn1cnc([N+](=O)[O-])c1Oc1cccc2ccccc12	-1	-16	37*	10	0	12
CC(C)(C)c1ccc(C(=O)NCCC(=O)Nc2ccc3c(c2)OCCO3)cc1	0	2	-3	28	1	3
O=C1C2C3C=CC(C3)C2C(=O)N1CCCCCCN1C(=O)C2C3C=CC(C3)C2C1=O (centres undefined)	0	0	32*	-11	1	18
CCN(CC)S(=O)(=O)c1cc(C(=O)Nc2ccccc2C(=O)O)ccc1OC	-1	4	39*	-3	2	-2
O=C1c2ccccc2C(=O)N1CSc1nnc(Nc2ccccc2F)s1	-1	-20	-2	8	0	6
